“And” between values parts separate entries of the source, which are not always exact repeats. Equal values may be shown once. The source made the active and inactive calls.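 The calls were made as follows, unless noted: active = inhibition at or above 50% relative to wild type and mutant plate controls; inactive = inhibition below 50%.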
Key:
[1] = inhibitors of TNFa-induced NFkB p65 translocation, primary screen, imaging, HUVEC, MLSMR starter and 10KST1 sets (AID 438;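 active = inhibition above 20% together with a positive visual image hit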;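 also: compound added about 3h40 before a 20 min TNFalpha stimulation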;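 as to inhibition: signal is the nuclear over cytoplasmic p65 intensity ratio per well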); conditions: HUVEC TNFa-induced p65 nuclear translocation; cell count: measured here: nuclei count (cytotoxicity indicator), at 2.08 µM; inhibition: at 2 µM, stronger effect = higher value, 0% TNFa-plus-vehicle, 100% no-TNFa wells
[2] = inhibitors of mutant huntingtin aggregation, primary screen, imaging, exon1htt(103Q)mCFP cells, high-content imaging (AID 483;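 active = visual image review flags a hit and inhibition of aggregation exceeds 20%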;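 also: compound exposure lasted 3 days before fixation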;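 as to nuclei count: percent of the per-plate median nuclei count of sample wells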); conditions: exon1htt(103Q)mCFP cell line, aggregate imaging, at 2 µM; inhibition of aggregation: stronger effect = higher value; nuclei count: measured here: cell count, toxicity
[3] = inhibitors of E-selectin induction by TNFa, primary screen, imaging, HUVEC, immunofluorescence, MLSMR starter and 10KST1 sets (AID 487;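 active = visually confirmed hit in the image check and inhibition above 20%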;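 as to inhibition: signal is fraction of cell area covered by stained E-selectin grains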;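 as to nuclei count: 100% = median nuclei count of all wells on the same plate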); conditions: HUVEC TNFalpha-induced E-selectin immunofluorescence imaging, at 2 µM; inhibition: stronger effect = higher value; nuclei count: measured here: cell number, toxicity
[4] = DUSP6 inhibitors restoring Erk phosphorylation by chemical complementation, primary imaging in DUSP6-transfected HeLa (AID 609;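 active = compounds giving at least 50% inhibition in the cell-based MKP-3 phosphatase rescue imaging test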;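 as to inhibition: phospho-Erk level distribution per well compared with pooled transfected vehicle control wells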); conditions: HeLa MKP-3 transfected, phospho-Erk imaging KS statistic, at 10 µM, cells stimulated with TPA for 15 min
[5] = molecular target: Dual specificity protein phosphatase 6 (Homo sapiens) (UniProt Q16828); test: as above; conditions: HeLa MKP-3 transfected, phospho-Erk imaging KS statistic; at 10 µM; stronger effect = higher value; cells stimulated with TPA for 15 min
Sequence of Dual specificity protein phosphatase 6 (Homo sapiens) (Q16828 whole entry, looked up): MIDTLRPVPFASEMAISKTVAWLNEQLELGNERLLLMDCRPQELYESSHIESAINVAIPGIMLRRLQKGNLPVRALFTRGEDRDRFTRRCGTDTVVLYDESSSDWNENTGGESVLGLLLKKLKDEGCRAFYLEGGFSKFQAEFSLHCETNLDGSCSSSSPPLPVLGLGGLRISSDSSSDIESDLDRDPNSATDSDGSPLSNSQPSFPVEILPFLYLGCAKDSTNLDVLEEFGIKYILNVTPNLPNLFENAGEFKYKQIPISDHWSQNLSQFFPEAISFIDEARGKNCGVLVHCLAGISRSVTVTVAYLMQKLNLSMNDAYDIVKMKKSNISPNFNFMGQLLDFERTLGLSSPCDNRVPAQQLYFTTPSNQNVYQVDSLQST

[6] = molecular target: Voltage-gated potassium channel subunit beta-2 (Rattus norvegicus) (UniProt P62483); test: KvBeta enzyme negative modulators, primary screen, biochemical, NADPH fluorescence (AID 622;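 active = fluorescence slope higher than the sample average by over 3 SD, cut at about -0.22 in these data, passing the limit was not always enough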;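 also: slope of raw intensity against log time taken from 70 to 1610 s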); conditions: recombinant KvBeta, 4-cyanobenzaldehyde reduction, at 10 µM, stronger effect = higher value
Sequence of Voltage-gated potassium channel subunit beta-2 (Rattus norvegicus) (P62483 whole entry, looked up): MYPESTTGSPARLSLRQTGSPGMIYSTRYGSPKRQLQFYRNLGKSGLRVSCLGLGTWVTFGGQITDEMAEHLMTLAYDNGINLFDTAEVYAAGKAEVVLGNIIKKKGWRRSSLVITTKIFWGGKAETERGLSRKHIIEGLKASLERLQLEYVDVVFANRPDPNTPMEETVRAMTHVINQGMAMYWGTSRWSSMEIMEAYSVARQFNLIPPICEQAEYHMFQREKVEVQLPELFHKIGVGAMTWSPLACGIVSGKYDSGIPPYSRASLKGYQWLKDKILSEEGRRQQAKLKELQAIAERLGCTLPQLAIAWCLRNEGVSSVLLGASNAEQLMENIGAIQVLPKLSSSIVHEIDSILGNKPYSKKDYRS

[7] = molecular target: Voltage-gated potassium channel subunit beta-2 (Rattus norvegicus) (UniProt P62483); test: KvBeta positive modulators, primary screen, biochemical, NADPH fluorescence (AID 623;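 active = NADPH fluorescence slope more negative than the mean of all samples by about 3 SD, 99.7% confidence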;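 also: fluorescence intensity change per second fitted from 20 to 320 s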); conditions: Recombinant KvBeta, NADPH fluorescence decrease slope, 10 min; at 10 µM; stronger effect = lower value
[8] = molecular target: Alpha-2C adrenergic receptor (Homo sapiens) (UniProt P18825); test: modulators of alpha2C/GIRK thallium flux, primary screen, cell-based, HEK293 alpha2C/GIRK1/2 (AID 624;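 active = fluorescence slope after compound addition differing from the mean of all screened samples at 99.7% confidence, in either direction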;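 also: slope of fluorescence ratio to pre-addition baseline per second over 15 to 24 s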); conditions: thallium flux BTC fluorescence, at 10 µM, actives lie on both sides
Sequence of Alpha-2C adrenergic receptor (Homo sapiens) (P18825 whole entry, looked up): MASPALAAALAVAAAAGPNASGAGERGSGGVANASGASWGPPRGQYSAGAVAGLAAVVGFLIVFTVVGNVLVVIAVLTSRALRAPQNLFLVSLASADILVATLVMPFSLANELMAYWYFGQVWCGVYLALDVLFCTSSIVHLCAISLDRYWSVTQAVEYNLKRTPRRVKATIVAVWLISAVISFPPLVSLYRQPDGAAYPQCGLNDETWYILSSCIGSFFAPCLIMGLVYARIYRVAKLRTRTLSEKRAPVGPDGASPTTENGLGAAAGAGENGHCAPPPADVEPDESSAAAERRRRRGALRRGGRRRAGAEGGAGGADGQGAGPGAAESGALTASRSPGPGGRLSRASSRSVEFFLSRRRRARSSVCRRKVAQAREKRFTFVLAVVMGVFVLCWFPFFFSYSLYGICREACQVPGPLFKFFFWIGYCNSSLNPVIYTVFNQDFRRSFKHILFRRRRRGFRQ

[9] = molecular target: Muscarinic acetylcholine receptor M4 (Homo sapiens) (UniProt P08173); test: compounds altering M4/GIRK thallium flux, either direction, primary screen, M4 allosteric agonist project, cell-based, HEK293 M4/GIRK, BTC-AM (AID 625;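 active = fluorescence slope after compound addition differing from the mean of all tested samples at 99.7% confidence, mostly higher but some lower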;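 also: thallium influx through GIRK channels coupled to M4 in HEK293 cells with BTC-AM dye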); conditions: at 10 µM, actives lie on both sides
Sequence of Muscarinic acetylcholine receptor M4 (Homo sapiens) (P08173 whole entry, looked up): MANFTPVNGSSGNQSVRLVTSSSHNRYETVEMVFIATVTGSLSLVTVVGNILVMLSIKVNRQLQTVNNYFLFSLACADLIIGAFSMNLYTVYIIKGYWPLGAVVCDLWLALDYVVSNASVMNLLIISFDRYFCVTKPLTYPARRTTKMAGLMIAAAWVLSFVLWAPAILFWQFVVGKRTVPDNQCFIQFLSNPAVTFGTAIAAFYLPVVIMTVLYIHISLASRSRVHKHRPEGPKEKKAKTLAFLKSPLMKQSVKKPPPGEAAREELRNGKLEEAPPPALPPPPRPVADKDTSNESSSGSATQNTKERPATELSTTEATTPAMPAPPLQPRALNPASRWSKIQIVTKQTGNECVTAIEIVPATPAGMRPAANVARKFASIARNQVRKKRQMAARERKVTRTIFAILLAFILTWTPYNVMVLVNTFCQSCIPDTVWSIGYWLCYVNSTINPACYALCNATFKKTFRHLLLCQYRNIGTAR

[10] = inhibitors of larval lipid processing in zebrafish, primary screen, whole organism, PED6 fluorescence, gall bladder and intestine (AID 686;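 active = a full or partial loss of lipid-probe fluorescence in the fish gall bladder, intestine or both, judged by eye; inactive = no fluorescence loss, or compound toxic to the fish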;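 also: larvae 5 to 7 days old with five fish per well; signal comes from phospholipase A2 cleavage of quenched PED6 carried via bile; overnight exposure to compound and PED6 before scoring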); conditions: Zebrafish larvae PED6 lipid processing, fluorescence scoring; screened at 20 µM (by protocol)
[11] = inhibitors of Chlamydomonas gravitaxis, primary screen, whole organism, Chlamydomonas reinhardtii, WT vs cilia-less mutant, absorbance, 96-well (AID 463189); conditions: OD600 absorbance, 2 days, at 10 µM, stronger effect = higher value;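 also: 0% = wild type cc124 cells in DMSO and 100% = ciliumless bld1 mutant cells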
[12] = inhibitors of Sendai virus-induced IRF3 signaling, primary screen, TLR/RLR signaling modifier project, cell-based, Sendai virus stimulus, luciferase, 10K MLSCN set (AID 602276;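 active = inhibition at or above 50% at 10 µM; inactive = inhibition below 50%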;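 also: firefly luciferase from ISG56 promoter only with Renilla not read in this screen; 0% = Sendai virus plus DMSO and 100% = medium plus DMSO without virus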); conditions: HEK293 RL24 IRF3 luciferase reporter, at 10 µM, stronger effect = higher value
[13] = inhibitors of poly I:C-induced TLR3 signaling, primary screen, cell-based, poly I:C stimulus, luciferase, 10K MLSCN set (AID 602277;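 active = inhibition of the reporter signal at or above 50%; inactive = inhibition below 50%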); conditions: HEK293-TLR3 RL24 IRF3 luciferase reporter, at 10 µM, stronger effect = higher value
[14] = measured here: cell density z-score
[15] = measured here: nuclear c-Myc green intensity z-score
[16] = measured here: nuclear pErk red intensity z-score, stronger effect = higher value

Compound	cell count [1]	inhibition [1]	inhibition of aggregation [2]	nuclei count [2] [%]	inhibition [3]	nuclei count [3] [%]	z-score [4, 14]	z-score [4, 15]	z-score [4, 16]	inhibition [5]	fluorescence slope [6]	NADPH fluorescence slope [7]	slope [8]	fluorescence slope [9]	outcome [10]	inhibition [11]	inhibition [12]	inhibition [13]
CCN(CC)CCCN1C(=O)C(=O)/C(=C(/O)c2ccccc2)C1c1ccccn1 (stereo not drawn)	528	-5.4% (inactive)	5.1% (inactive)	104	-45% (inactive)	121	0.55	-1.39	-0.0355	7.7% (inactive)	-0.473 (inactive)	-3.7e-05 (inactive)	0.00741 (inactive)	0.00518 (inactive)	inactive	8.25% (inactive)	2.69% (inactive)	1.93% (inactive)
CCc1cc2c(=O)c(-c3nc4ccccc4[nH]3)coc2cc1OC(=O)N1CCOCC1	666	-4.8% (inactive)	-15.2% (inactive)	126	-44.8% (inactive)	149	0.051	0.477	-0.475	-9.53% (inactive)	-0.483 (inactive)	-3e-05 (inactive)	0.00512 (inactive)	0.00565 (inactive)	inactive	-11.5% (inactive)	-4.36% (inactive)	-9.08% (inactive)
CCOC(=O)C1=C(N)c2ccccc2CC1C(C)C (stereo not drawn)	579	9% (inactive)	-22.6% (inactive)	108	-86.6% (inactive)	124	2.18	-1.31	-0.876	4.72% (inactive)	-0.46 (inactive)	-2.5e-05 (inactive)	0.00503 (inactive)	0.00588 (inactive)	inactive	36% (inactive)	17.7% (inactive)	26.3% (inactive)
COc1ccccc1C1(CC(=O)N2CCOCC2)CCOC(C(C)C)C1 (stereo not drawn)	506	-6.5% (inactive)	-10.9% (inactive)	102	3.2% (inactive)	131	0.755	0.316	1.01	5.95% (inactive)	-0.414 (inactive)	-4.7e-05 (inactive)	0.00593 (inactive)	0.00519 (inactive)	inactive	12.8% (inactive)	-1.02% (inactive)	-0.559% (inactive)
CCCCc1nc(NCCN2CCOCC2)c(C#N)c2c1COC(C)(C)C2	472	-7.6% (inactive)	-37.3% (inactive)	122	-75.1% (inactive)	116	-1.08	2.36	-1.06	3.42% (inactive)	-0.542 (inactive)	8.4e-06 (inactive)	0.00518 (inactive)	0.00481 (inactive)	inactive	98.1% (active)	15.9% (inactive)	10.1% (inactive)
CCN(CC)CCN1C(=O)C(=O)/C(=C(/O)c2c(C)[nH]c(C(=O)OC)c2C)C1c1ccco1 (stereo not drawn)	572	-11.8% (inactive)	-5.3% (inactive)	105	26.1% (inactive)	120	-1.72	1.35	-0.00455	-11.9% (inactive)	-0.473 (inactive)	-1.4e-05 (inactive)	0.00421 (inactive)	0.00487 (inactive)	inactive	4.53% (inactive)	4.22% (inactive)	6.98% (inactive)
O=C(NCc1cccnc1)/C(=N\O)c1ccccc1	415	-4.8% (inactive)	-9.8% (inactive)	100	-66.8% (inactive)	97.2	0.444	0.0712	-0.943	5.95% (inactive)	-0.424 (inactive)	1.4e-05 (inactive)	0.00513 (inactive)	0.00494 (inactive)	inactive	-9.8% (inactive)	6.94% (inactive)	4.43% (inactive)
COc1ccc(C2/C(=C(/O)c3cnn(-c4ccccc4)c3C)C(=O)C(=O)N2CCN(C)C)cc1OC (stereo not drawn)	517	-9.1% (inactive)	16% (inactive)	72.6	-17.7% (inactive)	125	-1.21	1.21	1.2	-6.86% (inactive)	-0.428 (inactive)	-0.000117 (inactive)	0.00586 (inactive)	0.00527 (inactive)	inactive	-4.78% (inactive)	2.76% (inactive)	15.6% (inactive)
O=C(Nc1nccs1)NC(C(F)(F)F)C(F)(F)F	620	10.3% (inactive)	-10.4% (inactive)	101	14.4% (inactive)	95.3	0.47	-0.00766	-0.375	3.49% (inactive)	-0.522 (inactive)	-4.1e-05 (inactive)	0.00624 (inactive)	0.00652 (inactive)	inactive	28.7% (inactive)	22.5% (inactive)	33.5% (inactive)
CC(NC(=O)Nc1nccs1)(C(F)(F)F)C(F)(F)F	649	-2.2% (inactive)	0.8% (inactive)	108	-11.3% (inactive)	107	-0.519	-0.302	-0.913	-0.233% (inactive)	-0.47 (inactive)	-3.5e-05 (inactive)	0.00627 (inactive)	0.00776 (inactive)	inactive	-9.58% (inactive)	1.15% (inactive)	56.3% (active)
COc1ccc(/C(O)=C2\C(=O)C(=O)N(c3cc(C)on3)C2c2ccccc2OC)cc1 (stereo not drawn)	515	-2.7% (inactive)	-8.1% (inactive)	103	-21.7% (inactive)	101	1.8	0.145	-0.473	19.4% (inactive)	-0.469 (inactive)	-6.5e-05 (inactive)	0.00564 (inactive)	0.0068 (inactive)	inactive	-3.34% (inactive)	8.52% (inactive)	-5.11% (inactive)
Cc1c(C=NCCOCc2ccccc2)cnn1C	579	0.8% (inactive)	-5.6% (inactive)	102	-159% (inactive)	116	0.444	0.191	0.325	-1.98% (inactive)	-0.369 (inactive)	-3e-05 (inactive)	0.00503 (inactive)	0.00645 (inactive)	inactive	-6.27% (inactive)	11.7% (inactive)	12.3% (inactive)
COc1ccc(/C(O)=C2/C(=O)C(=O)N(CCN(C)C)C2c2ccccn2)cc1OC (stereo not drawn)	485	-2% (inactive)	-10.2% (inactive)	100	-108% (inactive)	103	-0.696	-0.268	-0.24	2.71% (inactive)	-0.47 (inactive)	-8.1e-05 (inactive)	0.00777 (inactive)	0.00535 (inactive)	inactive	-0.28% (inactive)	-0.634% (inactive)	5.99% (inactive)
CCSc1nc(O)c(C2OC(=O)c3c2ccc(OC)c3OC)c(=O)n1-c1ccccc1 (stereo not drawn)	504	5.8% (inactive)	-6.1% (inactive)	108	-157% (inactive)	146	0.533	0.786	-0.555	1.98% (inactive)	-0.416 (inactive)	-4.4e-05 (inactive)	0.00632 (inactive)	0.00691 (inactive)	inactive	-7.19% (inactive)	13.8% (inactive)	25.6% (inactive)
COc1cccc(NC(=O)CC2SC(=Nc3ccccc3)NC2=O)c1 (stereo not drawn)	593	2.2% (inactive)	32.9% (inactive)	84.1	-29.5% (inactive)	132	-0.312	-0.394	0.335	9.91% (inactive)	-0.37 (inactive)	-1.5e-05 (inactive)	0.00453 (inactive)	0.00596 (inactive)	inactive	32.2% (inactive)	-8.37% (inactive)	97.6% (active)
COc1ccc(OC)c(C2/C(=C(\O)c3ccc4c(c3)OCCO4)C(=O)C(=O)N2CCCN(C)C)c1 (stereo not drawn)	490	-0.9% (inactive)	-12.7% (inactive)	115	-76.5% (inactive)	130	0.935	0.819	-1.07	18.2% (inactive)	-0.459 (inactive)	-0.000132 (inactive)	0.0076 (inactive)	0.00426 (inactive)	inactive	40.2% (inactive)	11% (inactive)	23.3% (inactive)
N#Cc1c(N2CCOCC2)nc(N2CCCCC2)c2c1CCN(C1CCCCC1)C2	486	-5.3% (inactive)	6.4% (inactive)	102	-130% (inactive)	119	-0.146	1.29	0.496	-13.3% (inactive)	-0.442 (inactive)	-0.000108 (inactive)	0.00466 (inactive)	0.00444 (inactive)	inactive	2.06% (inactive)	-1.64% (inactive)	99% (active)
Cc1ccc(C)c(OCCCC(C)(C)C(=O)O)c1	624	-1.4% (inactive)	26.1% (inactive)	107	-52.3% (inactive)	122	0.389	0.0218	0.246	7.39% (inactive)	-0.536 (inactive)	-3.5e-05 (inactive)	0.00591 (inactive)		inactive	36% (inactive)	17.7% (inactive)	39.7% (inactive)
CCN(CC)CCCN1C(=O)C(=O)/C(=C(/O)c2ccc(C)cc2)C1c1ccccn1 (stereo not drawn)	546	-2.6% (inactive)	21% (inactive)	134	-85.1% (inactive)	144	0.34	-0.315	-0.132	-2.29% (inactive)	-0.45 (inactive)	-3.6e-05 (inactive)	0.0052 (inactive)	0.00497 (inactive)	inactive	-0.742% (inactive)	-25.3% (inactive)	-18.7% (inactive)
NC(=O)OCC(COC(N)=O)c1ccccc1	615	-7.6% (inactive)	-2.4% (inactive)	114	-22.5% (inactive)	108	1.02	-0.593	-0.701	3.45% (inactive)	-0.44 (inactive)	-3.1e-05 (inactive)	0.00508 (inactive)		inactive	-4.89% (inactive) and -8.93% (inactive)	17.5% (inactive)	34.3% (inactive)

— PubChem BioAssay
